Measurements published in PubChem BioAssay (Tox21).
Inconclusive results are not listed. The source made the active and inactive calls. Unless noted, the call rests on the fitted dose curve; in most records, active means well fitted curve in the direction sought with a large enough effect in the repeat runs; inconclusive means weak or mixed curves; inactive means no such curve, though single readings can be large; an effect the other way counts as inactive or inconclusive.

Experiments:
[1] = qHTS assay to identify small molecule agonists of the RXR signaling pathway - cell viability counter screen (AID 1159529); further: nearly all actives have a fitted effect of over 50% in size
In short: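 Compounds dissolved in DMSO were pinned onto HEK 293T cells carrying a beta-lactamase reporter under RXR-alpha control and incubated 16 hr. Cytotoxicity was then quantified by CellTiter-Glo luminescence.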

[2] = qHTS assay to identify small molecule agonists of the retinoic acid receptor (RAR) signaling pathway (AID 1159553); details: C3RL4 RARE luciferase reporter, agonist, 6 h; activation: at 73.3 µM (top of the series)
In short: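 Seed C3RL4 reporter cells at 1,000 per well and incubate overnight at 37 C. Add compounds in DMSO, incubate 6 hr. Add luciferase reagent, wait 30 min at room temperature, read luminescence.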

[3] = qHTS assay to identify small molecule antagonists of the estrogen related receptor (ERR) signaling pathway from Tox21 library - cell viability counter screen (AID 1224834); further: nearly all actives have a fitted effect of over 30% in size
In short: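 ERR cells, 2,000/well; 6 h settle at 37 C/5% CO2; pin-tool compound transfer in DMSO; 17.5 h at 37 C; CellTiter-Fluor, 30 min; fluorescence intensity.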

[4] = molecular target: Luciferin 4-monooxygenase (Photinus pyralis) (UniProt P08659); assay: qHTS assay to identify small molecule inhibitors of firefly luciferase (AID 1224835); further: nearly all actives have a fitted effect of over 25% in size
Sequence of Luciferin 4-monooxygenase (Photinus pyralis) (P08659 whole entry, looked up): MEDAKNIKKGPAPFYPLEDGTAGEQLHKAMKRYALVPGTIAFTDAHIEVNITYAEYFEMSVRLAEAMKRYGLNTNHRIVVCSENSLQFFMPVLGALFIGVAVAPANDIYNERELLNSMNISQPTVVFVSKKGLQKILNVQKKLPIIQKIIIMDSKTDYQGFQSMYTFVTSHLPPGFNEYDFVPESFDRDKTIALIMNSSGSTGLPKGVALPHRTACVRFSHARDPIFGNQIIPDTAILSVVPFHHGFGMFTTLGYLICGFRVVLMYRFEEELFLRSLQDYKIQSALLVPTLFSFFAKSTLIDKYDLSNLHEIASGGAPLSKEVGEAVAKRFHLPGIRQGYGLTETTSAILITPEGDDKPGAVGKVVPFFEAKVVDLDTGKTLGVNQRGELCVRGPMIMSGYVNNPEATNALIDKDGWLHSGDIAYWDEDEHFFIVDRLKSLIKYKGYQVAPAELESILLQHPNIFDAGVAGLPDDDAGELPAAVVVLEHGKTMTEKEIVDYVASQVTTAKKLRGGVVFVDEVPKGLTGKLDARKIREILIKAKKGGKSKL
In short: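 Quantitative HTS format; KM concentrations of both substrates. Purified P. pyralis FLuc activity quantified from luminescence images.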

[5] = qHTS assay to identify small molecule agonists of the constitutive androstane receptor (CAR) signaling pathway - cell viability counter screen (AID 1224836); further: nearly all actives have a fitted effect of over 45% in size
In short: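 23 h treatment, 37 C, 5% CO2. Cell line: HepG2 stably expressing hCAR with a CYP2B6-2.2kb construct. Co-treatment: PK11195, 0.75 uM final. Read-out: CellTiter-Fluor fluorescence intensity.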

[6] = qHTS assay to identify small molecule antagonists of the constitutive androstane receptor (CAR) signaling pathway - cell viability counter screen (AID 1224837); further: nearly all actives have a fitted effect of over 45% in size
In short: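 Viability was measured with CellTiter-Fluor in a HepG2 line carrying stably transfected hCAR and a CYP2B6-2.2kb construct. Cells were exposed for 23 hr at 37 C to 15 compound concentrations with 50 nM CITCO as agonist.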

[7] = molecular target: Nuclear receptor subfamily 1 group I member 3 (Homo sapiens) (UniProt Q14994); assay: qHTS assay to identify small molecule agonists of the constitutive androstane receptor (CAR) signaling pathway (AID 1224839); further: nearly all actives have a fitted effect of over 15% in size
Sequence of Nuclear receptor subfamily 1 group I member 3 (Homo sapiens) (Q14994 whole entry, looked up): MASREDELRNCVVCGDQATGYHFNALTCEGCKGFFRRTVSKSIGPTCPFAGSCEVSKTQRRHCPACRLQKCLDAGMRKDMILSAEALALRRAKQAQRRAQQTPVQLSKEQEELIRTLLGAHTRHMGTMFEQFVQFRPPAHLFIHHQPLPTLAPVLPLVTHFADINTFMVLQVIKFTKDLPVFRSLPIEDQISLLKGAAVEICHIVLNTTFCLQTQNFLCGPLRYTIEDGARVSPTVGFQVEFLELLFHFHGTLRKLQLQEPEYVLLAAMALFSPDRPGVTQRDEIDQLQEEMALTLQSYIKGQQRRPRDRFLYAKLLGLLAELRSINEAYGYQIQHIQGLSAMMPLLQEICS
In short: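 Compounds tested at 15 concentrations on HepG2 cells stably harbouring hCAR and CYP2B6-2.2kb reporter constructs, co-treated with PK11195 (0.75 uM final), 24 h at 37 C; luminescent reporter signal quantified.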

[8] = qHTS assay to identify small molecule antagonists of the estrogen related receptor signaling pathway with the pleiotropic PPARgamma coactivator (PGC) from Tox21 10K library - cell viability counter screen (AID 1224840; active means well fitted cell-killing curve with a large enough effect in the repeat runs, not every such curve was filed as active; further: nearly all actives have a fitted effect of over 40% in size)
In short: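 Multiplexed viability counter screen in the PGC/ERR cell line: cells treated with DMSO-dissolved compounds for 17.5 hours at 37 C, then viability measured as CellTiter-Fluor fluorescence.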

[9] = molecular target: Thyrotropin receptor (Homo sapiens) (UniProt P16473); assay: qHTS assay to identify small molecule agonists of the thyroid stimulating hormone receptor (TSHR) signaling pathway (AID 1224843; calls by dose curve; further: nearly all actives have a fitted effect of over 45% in size)
Sequence of Thyrotropin receptor (Homo sapiens) (P16473 whole entry, looked up): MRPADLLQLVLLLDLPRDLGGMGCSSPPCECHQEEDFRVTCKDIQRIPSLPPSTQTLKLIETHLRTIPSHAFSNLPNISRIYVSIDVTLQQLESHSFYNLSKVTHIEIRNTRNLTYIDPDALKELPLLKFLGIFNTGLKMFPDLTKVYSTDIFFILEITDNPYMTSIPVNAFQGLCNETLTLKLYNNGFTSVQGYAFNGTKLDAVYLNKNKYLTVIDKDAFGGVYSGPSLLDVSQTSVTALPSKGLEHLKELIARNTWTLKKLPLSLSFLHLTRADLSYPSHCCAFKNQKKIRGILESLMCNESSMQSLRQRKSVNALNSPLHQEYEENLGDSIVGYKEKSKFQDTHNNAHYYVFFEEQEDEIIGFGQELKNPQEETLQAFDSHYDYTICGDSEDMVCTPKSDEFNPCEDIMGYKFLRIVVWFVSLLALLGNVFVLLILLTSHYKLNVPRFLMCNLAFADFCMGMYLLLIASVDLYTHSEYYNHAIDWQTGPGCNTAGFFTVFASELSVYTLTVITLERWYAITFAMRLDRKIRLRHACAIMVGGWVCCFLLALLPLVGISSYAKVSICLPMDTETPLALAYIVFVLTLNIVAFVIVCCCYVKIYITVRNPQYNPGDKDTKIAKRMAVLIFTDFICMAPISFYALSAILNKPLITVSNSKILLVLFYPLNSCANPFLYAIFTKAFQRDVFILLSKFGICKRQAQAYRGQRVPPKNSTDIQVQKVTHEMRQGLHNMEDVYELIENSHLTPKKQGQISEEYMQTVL
In short: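 Using 15 concentrations per compound in triplicate, cAMP production was monitored in TSHR-HEK293 cells after 30 min compound incubation at RT; HTRF reagents followed, with fluorescence intensity recorded after 1 h.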

[10] = qHTS assay to identify small molecule agonists of the hypoxia (HIF-1) signaling pathway - cell viability counter screen (AID 1224844; calls by dose curve; further: nearly all actives have a fitted effect of over 50% in size)
In short: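 Cytotoxicity was measured in parallel with the HRE-driven beta-lactamase readout: after 17 hrs of compound exposure at 37C, HRE-bla ME-180 cells received CellTiter-Glo and luminescence was recorded 30 min later.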

[11] = qHTS assay to identify small molecule agonists of H2AX (AID 1224845; active means well fitted activation curve with a large enough effect in the signal ratio in the repeat runs, not every such curve was filed as active; the % refers to the signal ratio)
In short: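 Wild-type CHO-K1 cells plated overnight, then exposed 3 hr at 37C to compounds at 15 concentrations (0.76% DMSO). Lysed, then HTRF anti-pH2AX(S139)-cryptate/anti-H2AX-d2 detection after 24 hr at room temperature; emissions 665 and 620 nm.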

[12] = qHTS assay to identify small molecule agonists of H2AX - cell viability counter screen (AID 1224847; calls by dose curve; further: top concentration of the series differs between compounds; nearly all actives have a fitted effect of over 30% in size)
In short: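 Compounds tested at 15 concentrations were incubated 3 hr at 37C with wild-type CHO-K1 cells; cellular ATP-based luminescence (CellTiter-Glo) indicated viability.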

[13] = qHTS assay to identify small molecule antagonists of the retinoid acid receptor (RAR) signaling pathway - cell viability counter screen (AID 1159551); further: nearly all actives have a fitted effect of over 35% in size
In short: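 Cells (C3RL4) are plated, incubated overnight, dosed with compound in DMSO, then given retinol at 1 uM final. After 6 h at 37 C, CellTiter-Glo is added and luminescence read following 30 min at room temperature.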

[14] = qHTS assay to identify small molecule antagonists of the retinoic acid receptor (RAR) signaling pathway (AID 1159552; further: nearly all actives have a fitted effect of over 50% in size)
In short: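 Test chemicals and DMSO controls were pin-transferred onto C3RL4 cells a day after seeding; retinol (1 uM final) followed at once. Luminescent reporter output was quantified after 6 hr of co-incubation and 30 min with detection reagent.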

[15] = molecular target: Nuclear receptor subfamily 1 group I member 3 (Homo sapiens) (UniProt Q14994); assay: qHTS assay to identify small molecule antagonists of the constitutive androstane receptor (CAR) signaling pathway (AID 1224838);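 further: HepG2 cells stably expressing hCAR with CYP2B6 luciferase reporter stimulated by CITCO; nearly all actives have a fitted effect of over 40% in size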
In short: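 Antagonist mode used CITCO at a final 50 nM to activate CAR in human hepatoma HepG2 cells carrying stable hCAR and a 2.2 kb CYP2B6 promoter-luciferase construct. Compounds were tested at 15 concentrations over 24 h, with luminescence as the end point.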

[16] = qHTS assay to identify small molecule agonists of the hypoxia (HIF-1) signaling pathway (AID 1224846; active means well fitted activation curve with a large enough effect in the signal ratio in the repeat runs, not every such curve was filed as active; the % refers to the signal ratio)
In short: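 Compounds from the Tox21 10K library, dissolved in DMSO, are tested for induction of a hypoxia response element–controlled beta-lactamase reporter in ME-180 cells. Exposure lasts 17 hrs at 37C after a 5 hr settling period, followed by CCF4-AM FRET substrate.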

[17] = qHTS assay to identify small molecule antagonists of the estrogen related receptor signaling pathway with the pleiotropic PPARgamma coactivator (PGC) from Tox21 10K library (AID 1224841; call rule not given here; further: actives are mostly falling curves and most rising ones were filed inactive; nearly all actives have a fitted effect of over 50% in size)
In short: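 Steps: plate 2,000 PGC/ERR cells per well; incubate 6 h at 37 C with 5% CO2; transfer compounds from DMSO stocks by pin tool; incubate 18 h at 37 C; add One-Glo; measure luminescence 30 min later.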

[18] = qHTS assay to identify small molecule agonists of the estrogen related receptor signaling pathway with the pleiotropic PPARgamma coactivator (PGC) from Tox21 10K library (AID 1224842); further: nearly all actives have a fitted effect of over 15% in size
In short: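 PGC/ERR reporter cells (NTP line) were seeded 2,000 per well, rested 6 h at 37 C/5% CO2, then pin-dosed with compounds in DMSO for 18 h at 37 C; luciferase read by One-Glo luminescence after 30 min at room temperature.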

[19] = qHTS assay to identify small molecule antagonists of the estrogen related receptor (ERR) signaling pathway from Tox21 library (AID 1224848); further: nearly all actives have a fitted effect of over 50% in size
In short: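 Tox21 10K compounds in DMSO tested for ERR pathway antagonism in NTP's ERR cell line; 18 h, 37 C exposure; ONE-Glo luminescence.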

Measured: Potency

NS(=O)(=O)c1cc2c(cc1Cl)NC(C(Cl)Cl)NS2(=O)=O (configuration not stated)
not listed: [13] | [14] | [15] | [16] | [17] | [18] | [19]
inactive: all other assays above

C=COCCOCCOC=C
not listed: [1] | [3] | [8] | [9] | [17] | [18] | [19]
inactive: all other assays above

COc1ccc(OC)c(NC(=O)CC(C)=O)c1
not listed: [3] | [7] | [17] | [18] | [19]
inactive: all other assays above

CN=C(NC#N)NCCSCc1csc(N=C(N)N)n1
not listed: [7] | [12] | [15]
inactive: all other assays above

Oc1ccccc1Cc1ccccc1O
not listed: [3] | [7] | [17]
inactive: all other assays above

CC1CCC(C(C)(C)S)C(=O)C1 (configuration not stated)
not listed: [4] | [7] | [13] | [15] | [17]
inactive: all other assays above

OC(CCN1CCCCC1)(c1ccccc1)c1ccccc1
inactive: [1] | [14] | [2] | [4] | [5] | [6] | [8] | [10] | [11] | [12]

CCC(C)(C)C1CCC(=O)CC1
not listed: [7] | [15]
inactive: all other assays above

CN[C@@H]1[C@H](O)[C@H](NC)[C@H]2O[C@@]3(O)C(=O)C[C@@H](C)O[C@H]3O[C@@H]2[C@H]1O
not listed: [7] | [15] | [17] | [18] | [19]
inactive: all other assays above

O=S(=O)(O)CCO
not listed: [3] | [7] | [12] | [15] | [17] | [18] | [19]
inactive: all other assays above

CCN(CCC#N)c1ccccc1
not listed: [3] | [7] | [14] | [17] | [18] | [19]
inactive: all other assays above

C=CCOc1c(Br)cc(Br)cc1Br
not listed: [4] | [7] | [9] | [17]
inactive: all other assays above

NC(=O)NC(=O)Cc1ccccc1
not listed: [7] | [13] | [15]
inactive: all other assays above

CCCCCCCCCCC
not listed: [7] | [14] | [16]
inactive: all other assays above
